# Experimental data as given in PubChem BioAssay.
# The source made the active and inactive calls. Unless noted, no stated cut-off is given here; in the data, active means inhibition above about 80%; inactive means the rest.
# Legend:
# [1] = growth inhibition, single agent or in combination, cell-based, chromothripsis tumors, cisplatin or BGB combos (AID 1671449); conditions: LFS_MB_P medulloblastoma cells;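 further: cells exposed for 96 hours; 0% = vehicle DMSO and 100% = killing by high DMSO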
# [2] = growth inhibition, single agent and combos, cell-based, chromothripsis tumors, cisplatin or BGB combos (AID 1671450); conditions: HDN33 neuroblastoma cells, stronger effect = higher value;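 further: cells exposed to compound for four days; 0% = vehicle DMSO and 100% = cell killing by high DMSO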
# [3] = growth inhibition, single agents and combos, ICB984, cell-based, cisplatin or BGB combos, synergistic combos for chromothripsis tumors (AID 1671451; call rule not given here;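 further: cells exposed for 96 hours before readout; 0% = vehicle DMSO and 100% = killing by high DMSO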); conditions: ICB984 medulloblastoma cells, drug combinations, stronger effect = higher value
# [4] = growth inhibition, single agents and combos, LFS_MB_1R, cell-based, cisplatin or BGB combos, synergistic combos for chromothripsis tumors (AID 1671452); conditions: LFS_MB_1R medulloblastoma cells, stronger effect = higher value;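 further: cells exposed for 96 hours before readout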
# [5] = growth inhibition, single agents and combos, HTB85, cell-based, BGB or cisplatin IC20 combos, synergistic combos for chromothripsis tumors (AID 1671453); conditions: HTB85 osteosarcoma cells, drug combinations, stronger effect = higher value;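 further: cells exposed for 96 hours before readout; 0% = vehicle DMSO and 100% = high DMSO killing control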
# [6] = growth inhibition, single agents and combos, CRL2098, cell-based, BGB or cisplatin IC20 combos, synergistic combos for chromothripsis tumors (AID 1671454); conditions: CRL2098 osteosarcoma cells, drug combinations, stronger effect = higher value;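 further: cells exposed for 96 h before readout; 0% = vehicle DMSO and 100% = killing by high DMSO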
# [7] = growth inhibition, single agents and combos, HD-MB03, cell-based, BGB or cisplatin IC20 combos, synergistic combos for chromothripsis tumors (AID 1671455; in the data active means inhibition above about 83%;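 further: 0% = vehicle DMSO and 100% = high DMSO as cytotoxic control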); conditions: HD-MB03 medulloblastoma cells, stronger effect = higher value
# [8] = growth inhibition, single agents and combos, UWB1.289, cell-based, BGB or cisplatin combos, synergistic combos for chromothripsis tumors (AID 1671456); conditions: UWB1.289 ovarian carcinoma cells, stronger effect = higher value;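 further: cells exposed to compound for four days; 0% = vehicle DMSO and 100% = killing by high DMSO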
# [9] = growth inhibition, single agents and combos, LFS_MB_2R, cell-based, cisplatin combos, synergistic combos for chromothripsis tumors (AID 1671457); conditions: LFS_MB_2R medulloblastoma cells, stronger effect = higher value;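 further: cells exposed to compound for four days before readout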
# [10] = growth inhibition, MDA-MB-436, cell-based, BGB or cisplatin combos, synergistic combos for chromothripsis tumors (AID 1671458; call rule not given here;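 further: cells exposed for 96 hours; 0% = vehicle DMSO and 100% = killing by high DMSO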); conditions: MDA-MB-436 breast carcinoma growth inhibition, drug combinations, stronger effect = higher value
# [11] = UWB1.289_BRCA1 ovarian cancer growth, cell-based, BGB or cisplatin combinations (AID 1671459); conditions: UWB1.289 BRCA1 ovarian carcinoma, drug combinations, stronger effect = higher value
# [12] = drug combination toxicity in non-malignant astrocytes – cell-based, BGB or cisplatin IC20 combos, cytotoxicity control for chromothriptic childhood tumor combination screen (AID 1671460); conditions: Human astrocytes, viability inhibition, drug combinations, at 0.5 µM, stronger effect = higher value;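 further: cells exposed to compounds for 96 hours before viability readout; 0% = vehicle and 100% = killing control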
# [13] = BT084 cell growth, single and combined drugs, ICGC_MB145, cisplatin and BGB IC40 combos (AID 1671461); conditions: BT084 medulloblastoma cells, drug combinations, stronger effect = higher value;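 further: cells exposed to drugs for 96 hours; 0% = vehicle DMSO and 100% = high DMSO full killing control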
# [14] = RCMB18 cell growth, single agent and combined, cisplatin and BGB IC40 combos (AID 1671462); conditions: RCMB18 medulloblastoma cells, stronger effect = higher value;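 further: cells exposed to compound for four days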
# [15] = CRL1545 cell growth, single agent and combined, cisplatin and BGB IC20 combos (AID 1671464); conditions: CRL1545 osteosarcoma cells, stronger effect = higher value;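 further: cells exposed to compound for 96 hours before readout; 0% = vehicle DMSO and 100% = high DMSO killing control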
# [16] = measured here: combination with BGB IC40, at 0.05 µM
# [17] = measured here: with BGB IC20 combination, at 0.5 µM
# [18] = measured here: with cisplatin IC20 combination, at 0.5 µM
# [19] = measured here: combination with cisplatin, at 0.5 µM
# [20] = measured here: combination with cisplatin, at 5 µM
smiles,measurement,setting,value
NC(=O)c1cccc2cn(-c3ccc(C4CCCNC4)cc3)nc12 (stereo not drawn),inhibition,"[1]; at 0.5 µM, stronger effect = higher value",-22.2% (inactive)
same,inhibition,"[1]; measured here: combination with BGB IC20, at 0.005 µM",9.92%
same,inhibition,"[1]; measured here: combination with BGB IC40, at 0.005 µM",-8.03%
same,inhibition,[1]; [16],-6.95%
same,inhibition,"[1]; measured here: combination with cisplatin, at 0.5 µM, stronger effect = higher value",-37.4%
same,inhibition,"[1]; measured here: combination with cisplatin, at 5 µM, stronger effect = higher value",-29.2%
same,inhibition,"[2]; BGB combo, at 5 µM",-13.1%
same,inhibition,[2]; at 0.5 µM,-12.8% (inactive)
same,inhibition,"[2]; cisplatin combo, at 5 µM",28.2%
same,inhibition,[2]; [17],-14.6%
same,inhibition,[2]; [18],-19.6%
same,inhibition,"[2]; single agent, at 5 µM",44.3%
same,inhibition,"[3]; BGB IC20 combo, at 0.005 µM",-10.7%
same,inhibition,"[3]; BGB IC40 combo, at 0.005 µM",-50.8%
same,inhibition,"[3]; BGB IC40 combo, at 0.05 µM",-43.2%
same,inhibition,[3]; at 0.5 µM,-25.3% (inactive)
same,inhibition,"[3]; cisplatin combo, at 0.05 µM",-48.9%
same,inhibition,"[3]; cisplatin combo, at 0.5 µM",-42.4%
same,inhibition,"[3]; cisplatin combo, at 5 µM",-33%
same,inhibition,"[3]; measured here: 5 uM single agent, at 5 µM",-12.1%
same,inhibition,[4]; at 0.5 µM,-17.8% (inactive)
same,inhibition,[4]; [16],-23.5%
same,inhibition,[4]; [19],-55.4%
same,inhibition,[4]; [20],-54.7%
same,inhibition,[5]; at 0.5 µM,-22% (inactive)
same,inhibition,"[5]; measured here: with BGB IC20, at 0.5 µM",-26.2%
same,inhibition,"[5]; measured here: with BGB IC20, at 5 µM",-8.36%
same,inhibition,"[5]; measured here: with cisplatin IC20, at 0.5 µM",-25.1%
same,inhibition,"[5]; measured here: with cisplatin IC20, at 5 µM",8.74%
same,inhibition,"[5]; single agent, at 5 µM",31.7%
same,inhibition,[6]; at 0.5 µM,-34.1% (inactive)
same,inhibition,"[6]; measured here: combination with BGB at IC20, at 0.5 µM",-52.1%
same,inhibition,"[6]; measured here: combination with cisplatin at IC20, at 0.5 µM",-0.058%
same,inhibition,[7]; at 0.5 µM,-5.6% (inactive)
same,inhibition,"[7]; measured here: combo with BGB at IC20, at 0.5 µM",-17.4%
same,inhibition,"[7]; measured here: combo with cisplatin at IC20, at 0.5 µM",6.18%
same,inhibition,[8]; at 0.5 µM,-3.23% (inactive)
same,inhibition,"[8]; measured here: inhibition with BGB combination, at 0.05 µM",2.85%
same,inhibition,"[8]; measured here: inhibition with cisplatin combination, at 0.05 µM",-19.1%
same,inhibition,[9]; at 0.5 µM,-4.32% (inactive)
same,inhibition,[9]; [19],-10.3%
same,inhibition,[9]; [20],-4.18%
same,inhibition,[10]; at 0.5 µM,13.9% (inactive)
same,inhibition,"[10]; measured here: BGB combination, at 0.5 µM",-2.85%
same,inhibition,"[10]; measured here: BGB combination, at 5 µM",-6.33%
same,inhibition,"[10]; measured here: cisplatin combination, at 0.5 µM",15.6%
same,inhibition,"[10]; measured here: cisplatin combination, at 5 µM",32.2%
same,inhibition,"[11]; BGB combination, concentration series, at 5 µM",-5.8%
same,inhibition,[11]; at 0.5 µM,0.96% (inactive)
same,inhibition,"[11]; cisplatin combination, concentration series, at 5 µM",23.7%
same,inhibition,[12],-10.9% (inactive)
same,inhibition,[12]; measured here: combo with BGB IC20,-10.9%
same,inhibition,[12]; measured here: combo with cisplatin IC20,-15.8%
same,inhibition,[13]; at 0.5 µM,-8.13% (inactive)
same,inhibition,"[13]; cisplatin combination, at 0.5 µM",-15.8%
same,inhibition,"[13]; cisplatin combination, at 5 µM",-1.06%
same,inhibition,"[13]; measured here: BGB IC40 combination 0.05 uM, at 0.05 µM",4.73%
same,inhibition,"[13]; single agent, at 5 µM",-30.1%
same,inhibition,[14]; at 0.5 µM,-4.94% (inactive)
same,inhibition,"[14]; cisplatin combo, at 5 µM",-39.1%
same,inhibition,"[14]; measured here: BGB IC40 combination, at 0.05 µM",-13.7%
same,inhibition,[14]; [19],-10.1%
same,inhibition,"[14]; single agent, at 5 µM",-43.2%
same,inhibition,[15]; at 0.5 µM,-29.8% (inactive)
same,inhibition,[15]; [17],-55.3%
same,inhibition,[15]; [18],-17%
same,inhibition,"[15]; single agent, at 0.05 µM",-35.4%
same,inhibition,"[15]; single agent, at 5 µM",30.1%
